Laboratory results published in PubChem BioAssay AID1159580 (chemical genetic matrix, 2015).
Out of some 5,500 compounds screened, about 2,000 (36%) were called active. Not shown: some 18% with an inconclusive outcome. Rule as the data show it: active = normalized growth mostly below about 0.91 (no sharp cut-off); inconclusive = no clear call, values can overlap the other calls; inactive = mostly above about 0.92. Some of the results follow.

Assay: chemical genetic growth profiling, strain panel (AID 1159580);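 also: tested at 20 µM; growth read once vehicle control cultures reached saturation at 30 °C; 1 = growth at the plate median or of vehicle wells; lower values mean less growth of the strain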
Settings: growth OD

Measured: normalized growth

CC1(C)C(=O)C=C[C@@]2(C)C1CC(=O)[C@@]1(C)C3=CC(=O)O[C@@H](c4ccoc4)[C@]3(C)CCC12 (some centres undefined)
inactive: S. cerevisiae deletion strains, locus YBR021W, strain FUR4, hits give low values 0.994 | S. cerevisiae deletion strains, locus YBR229C, strain ROT2, hits give low values 1 | S. cerevisiae deletion strains, locus YCL029C, strain bik1, hits give low values 0.994 | S. cerevisiae deletion strains, locus YDL035C, strain GPR1, hits give low values 1.02 | S. cerevisiae deletion strains, locus YDL074C, strain BRE1, hits give low values 1 | S. cerevisiae deletion strains, locus YDL101C, strain DUN1, hits give low values 0.997 | S. cerevisiae deletion strains, locus YDL185W, strain tfp1, hits give low values 1 | S. cerevisiae deletion strains, locus YDL192W, strain arf1, hits give low values 0.987 | S. cerevisiae deletion strains, locus YDR101C, strain arx1, hits give low values 0.988 | S. cerevisiae deletion strains, locus YDR162C, strain NBP2, hits give low values 1.01 | S. cerevisiae deletion strains, locus YDR318W, strain mcm21, hits give low values 0.993 | S. cerevisiae deletion strains, locus YDR388W, hits give low values 0.996 | S. cerevisiae deletion strains, locus YDR502C, strain sam2, hits give low values 0.983 | S. cerevisiae deletion strains, locus YER110C, hits give low values 0.989 | S. cerevisiae deletion strains, locus YER155C, strain BEM2, hits give low values 1.01 | S. cerevisiae deletion strains, locus YER167W, strain BCK2, hits give low values 1 | S. cerevisiae deletion strains, locus YGL078C, strain dbp3, hits give low values 0.999 | S. cerevisiae deletion strains, locus YGL086W, strain mad1, hits give low values 1.01 | S. cerevisiae deletion strains, locus YGL248W, strain PDE1, hits give low values 0.997 | S. cerevisiae deletion strains, locus YGR078C, strain PAC10, hits give low values 0.997 | S. cerevisiae deletion strains, locus YGR135W, strain pre9, hits give low values 0.993 | S. cerevisiae deletion strains, locus YGR229C, strain SMI1, hits give low values 1.01 | S. cerevisiae deletion strains, locus YGR252W, strain gcn5, hits give low values 0.939 | S. cerevisiae deletion strains, locus YHR079C, strain IRE1 (second series), hits give low values 0.988 | S. cerevisiae deletion strains, locus YHR094C, strain hxt1, hits give low values 0.991 | S. cerevisiae deletion strains, locus YHR129C, strain ARP1, hits give low values 0.998 | S. cerevisiae deletion strains, locus YHR200W, strain rpn10, hits give low values 0.99 | S. cerevisiae deletion strains, locus YIL066C, strain RNR3, hits give low values 1.01 | S. cerevisiae deletion strains, locus YIL073C, strain SPO22, hits give low values 1.04 | S. cerevisiae deletion strains, locus YIL125W, strain kgd1, hits give low values 0.991 | S. cerevisiae deletion strains, locus YIR030C, strain dcg1, hits give low values 0.996 | S. cerevisiae deletion strains, locus YJL095W, strain BCK1, hits give low values 0.988 | S. cerevisiae deletion strains, locus YJL134W, strain LCB3, hits give low values 1.01 | S. cerevisiae deletion strains, locus YJL168C, strain set2, hits give low values 0.998 | S. cerevisiae deletion strains, locus YJL187C, strain SWE1 (second series), hits give low values 0.996 | S. cerevisiae deletion strains, locus YJR043C, strain POL32, hits give low values 1.01 | S. cerevisiae deletion strains, locus YKL009W, strain mrt4, hits give low values 1.01 | S. cerevisiae deletion strains, locus YKL068W, hits give low values 1 | S. cerevisiae deletion strains, locus YKL085W, strain MDH1 (second series), hits give low values 0.998 | S. cerevisiae deletion strains, locus YKL085W, strain MDH1, hits give low values 0.998 | S. cerevisiae deletion strains, locus YKR001C, strain vps1, hits give low values 0.98 | S. cerevisiae deletion strains, locus YLR039C, strain RIC1, hits give low values 1.02 | S. cerevisiae deletion strains, locus YLR058C, strain SHM2, hits give low values 1 | S. cerevisiae deletion strains, locus YLR102C, strain apc9, hits give low values 0.994 | S. cerevisiae deletion strains, locus YLR262C, strain YPT6, hits give low values 1.04 | S. cerevisiae deletion strains, locus YLR268W, strain sec22, hits give low values 1 | S. cerevisiae deletion strains, locus YLR330W, strain CHS5, hits give low values 1 | S. cerevisiae deletion strains, locus YLR371W, strain rom2, hits give low values 0.988 | S. cerevisiae deletion strains, locus YLR418C, strain cdc73, hits give low values 0.985 | S. cerevisiae deletion strains, locus YML016C, strain PPZ1, hits give low values 1 | S. cerevisiae deletion strains, locus YML032C, strain rad52, hits give low values 0.998 | S. cerevisiae deletion strains, locus YML124C, strain tub3, hits give low values 0.996 | S. cerevisiae deletion strains, locus YMR078C, strain ctf18, hits give low values 1.01 | S. cerevisiae deletion strains, locus YMR223W, strain ubp8, hits give low values 0.983 | S. cerevisiae deletion strains, locus YMR263W, strain SAP30, hits give low values 0.998 | S. cerevisiae deletion strains, locus YMR307W, strain GAS1, hits give low values 0.98 | S. cerevisiae deletion strains, locus YNL067W, strain RPL9B, hits give low values 0.996 | S. cerevisiae deletion strains, locus YNL128W, strain TEP1, hits give low values 1.02 | S. cerevisiae deletion strains, locus YNL233W, strain BNI4, hits give low values 1.02 | S. cerevisiae deletion strains, locus YNL250W, strain rad50, hits give low values 1 | S. cerevisiae deletion strains, locus YNL271C, strain bni1, hits give low values 1 | S. cerevisiae deletion strains, locus YNL298W, strain CLA4, hits give low values 0.987 | S. cerevisiae deletion strains, locus YNL307C, strain MCK1, hits give low values 0.994 | S. cerevisiae deletion strains, locus YNR052C, strain pop2, hits give low values 0.979 | S. cerevisiae deletion strains, locus YOL012C, strain htz1 1.33 | S. cerevisiae deletion strains, locus YOL147C, strain pex11, hits give low values 0.992 | S. cerevisiae deletion strains, locus YOR061W, strain CKA2, hits give low values 1.01 | S. cerevisiae deletion strains, locus YOR069W, strain VPS5, hits give low values 0.999 | S. cerevisiae deletion strains, locus YOR136W, strain idh2, hits give low values 1.01 | S. cerevisiae deletion strains, locus YOR144C, strain elg1, hits give low values 0.99 | S. cerevisiae deletion strains, locus YOR184W, strain ser1, hits give low values 1.01 | S. cerevisiae deletion strains, locus YOR316C, strain cot1, hits give low values 0.992 | S. cerevisiae deletion strains, locus YPL241C, strain CIN2, hits give low values 1.01 | S. cerevisiae deletion strains, locus YPR119W, strain clb2, hits give low values 0.998 | S. cerevisiae deletion strains, locus YPR141C, strain kar3, hits give low values 1 | S. cerevisiae deletion strains, locus YPR163C, strain tif3, hits give low values 1 | S. cerevisiae deletion strains, locus YPR167C, strain met16, hits give low values 1 | S. cerevisiae deletion strains, strain wtn01, hits give low values 0.992 | S. cerevisiae strains, strain wild type, hits give low values 1.01
